Screening results: PubChem BioAssay, National Center for Advancing Translational Sciences (NCATS)
Compounds with a hit are over-represented: about 0.52% of the library has one in this group of screens.
Vif-APOBEC3G blk: Vif-A3G binding inhibition. HeLa A3G-eYFP + Vif (tagged APOBEC3G with the HIV-1 protein that degrades it), YFP fluorescence, overnight. Potency, µM (top dose mostly 46.1 µM), for the others: top-dose activity, negative = active, hits mostly inhibitors. 0.076% of 410,000 active; note: potency is the fitted concentration of half-maximal effect; % is set by controls: 0 for no effect and ±100 for the full control effect; nearly all actives have a fitted effect of over 60% in size
Target sequence (Q9HC16 whole entry, looked up): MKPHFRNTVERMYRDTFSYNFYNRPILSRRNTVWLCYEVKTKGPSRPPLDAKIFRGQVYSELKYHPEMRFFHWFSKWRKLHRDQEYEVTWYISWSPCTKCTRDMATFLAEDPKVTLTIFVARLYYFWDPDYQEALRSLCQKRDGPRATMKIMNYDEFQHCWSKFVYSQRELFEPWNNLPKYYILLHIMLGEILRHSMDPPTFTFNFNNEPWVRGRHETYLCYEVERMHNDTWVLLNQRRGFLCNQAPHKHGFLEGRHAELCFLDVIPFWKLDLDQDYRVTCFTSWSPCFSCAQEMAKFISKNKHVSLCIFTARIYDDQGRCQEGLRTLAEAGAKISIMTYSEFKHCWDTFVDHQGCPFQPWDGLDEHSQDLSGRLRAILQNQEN
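HeLa cells stably expressing Vif and C-terminally eYFP-tagged A3G, seeded overnight at 37 deg C, then exposed to compound by pintool overnight at 37 deg C. Rise in yellow fluorescence (Ex 488/Em 500-530, Acumen) marks blocked Vif-driven A3G degradation.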
PINK1 modulator: modulators of PINK1 expression; PINK1 immunofluorescence, high-content cytometry, 24 h; Potency, µM (titrated, usually from 76.6 µM), for the others: at the top dose activation (PINK1 increase), most hits filed as activators; 0.2% of 410,000 active; AID 624263; active = well fitted activation curve with a large enough effect; inconclusive = small, poorly fitted or top-dose-only effect; cell line not stated here; note: potency is the fitted concentration of half-maximal effect; % of control where 0% means no effect; nearly all actives have a fitted effect of over 65% in size
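Decision-based qHTS: stable cells, 24 h exposure to five compound concentrations, CCCP as control. Fixed cells stained for PINK1 plus nuclear, mitochondrial and cell markers, cytometer read.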
Epigenetic derep: epigenetic control regulation, reporter derepression | 0.2% of 280,000 active | Potency, µM (doses to about 53.9 µM), for inactives: at the top dose GFP activation, most hits filed as activators | murine LDR cells, GFP reporter derepression, 30 h; note: potency is the fitted concentration of half-maximal effect; % of control where 0% means no effect; nearly all actives have a fitted effect of over 60% in size
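Derepression of a silenced CMV-GFP reporter in murine LDR cells is scored by enumerating GFP-positive cells with a laser-scanning microplate cytometer after 30 hours of treatment at 37 C.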
Vif-A3F inh: blocks the Vif interaction with APOBEC3F; 0.2% of 390,000 active; Potency, µM (series often up to 46.1 µM), for inactives: at the top dose activity, negative = active; HeLa A3F-eYFP + Vif (tagged APOBEC3F with the HIV-1 protein that degrades it), YFP fluorescence increase; note: potency is the fitted concentration of half-maximal effect; % of control where 0% means no effect; nearly all actives have a fitted effect of over 65% in size
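HeLa cells stably expressing A3F-eYFP plus Vif, plated and incubated overnight at 37 deg C, then exposed to compounds overnight at 37 deg C. Blocked degradation read as raised yellow fluorescence (Ex 488/Em 500-530).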
C127i cell count: changes parental c127i cell counts in epigenetic modulator counter-screen; shares compounds with Epigenetic derep; mouse c127i parental cells, fluorescent cell count, 30 h; Potency, µM, without a hit: top-dose fluorescent cell count, hits mostly activators; 20% of 60 active; AID 493065
HCC4017 viab: reduces HCC4017 lung cancer cell viability among epigenetic modulators. HCC4017 NSCLC viability, CellTiter-Glo ATP luminescence, 72 h. 30% of 45 active. shares compounds with Epigenetic derep. Potency, µM (top dose mostly 46.1 µM), for inactives: at the highest dose activity change, negative = cytotoxicity, actives largely listed as cytotoxic
H358 viab: reduces H358 lung cancer cell viability among epigenetic modulators; shares compounds with Epigenetic derep; H358 NSCLC viability, ATP luminescence, 72 h; Potency, µM (series often up to 46.1 µM), inactives show at the highest dose activity change, negative = viability loss, usual class: cytotoxic; 30% of 45 active
* marks the source's active call; other numbers are inactive results; ? = inconclusive; · = not tested or not shown. Unless noted, calls come from the whole dose curve; as a rule, active = well fitted curve in the direction sought with a large enough effect; inconclusive = small, poorly fitted or top-dose-only effect, or another doubt; inactive = no such curve, though single readings can be large; an effect the other way counts as inactive or inconclusive.

SMILES	Vif-APOBEC3G blk	PINK1 modulator	Epigenetic derep	Vif-A3F inh	C127i cell count	others
CC(=O)O[C@@H]1C[C@@]2(C)C(c3ccoc3)C[C@H]3O[C@]32[C@]2(C)C(=O)C(O)=C3C(C)(C)C(=O)C=C[C@]3(C)C12 (stereo partly specified)	·	·	2%	·	·
C[C@H]1C[C@@H](C)C(=O)[C@@H]([C@H](O)CC2CC(=O)NC(=O)C2)C1	-5%	-1%	?	2%	3%
COc1ccc(OC)c(N2C(=O)NC(=O)/C(=C\c3ccc([N+](=O)[O-])s3)C2=O)c1	-20%	6%	?	2%	6%	HCC4017 viab=-9%;H358 viab=-26%
COP(=S)(OC)Oc1ccc([N+](=O)[O-])cc1	·	-1%	0%	·	·
CCN(CC)c1ccc2c(c1)oc(=O)c1c(Cl)cc(=O)oc12	?	0%	8.9µM*	25µM*	32µM*
CCS(=O)(=O)N1N=C(c2cccc(NS(C)(=O)=O)c2)CC1c1ccccc1 (stereo unspecified)	10µM*	25%	?	10µM*	·
CC[C@H]1CN2CCc3cc(OC)c(OC)cc3[C@H]2C[C@@H]1C[C@@H]1NCCc2cc(OC)c(OC)cc21	·	·	-1%	·	·
Clc1ccccc1CNc1nc2ccccc2n2cnnc12	-15%	?	4%	?	·
